Values joined by “and” are separate entries in the source; they are usually repeats but may differ in a detail not shown here. Identical values can stand only once. Results filed as inconclusive are left out. Active and inactive are the calls of the source. Unless noted, the call rests on the fitted dose curve; in most records, active means well fitted curve in the direction sought with a large enough effect in the repeat runs; inconclusive means weak or mixed curves; inactive means no such curve, though single readings can be large; an effect the other way counts as inactive or inconclusive.
Tests used:
[1] = qHTS assay for small molecule agonists of the p53 signaling pathway (AID 651631; calls by dose curve; further: nearly all actives have a fitted effect of over 15% in size)
Summary of the method: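 Stably transfected HCT-116 cells (beta-lactamase behind p53 response elements) get compounds after a 5 h settling period; 16 h later at 37 °C, FRET substrate is loaded and fluorescence read after 2 h.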

[2] = qHTS assay for small molecules that induce genotoxicity in human embryonic kidney cells expressing luciferase-tagged ATAD5 (AID 651632); further: nearly all actives have a fitted effect of over 15% in size
Summary of the method: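 Increased luciferase signal from ATAD5-tagged reporter cells indicates DNA-damage-driven ATAD5 induction. HEK293T cells are treated for 16 hr at 37C before detection with Amplite.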

[3] = qHTS assay for small molecule agonists of the p53 signaling pathway - cell viability (AID 651633; calls by dose curve;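 further: p53RE-bla HCT reporter cells with a stable beta-lactamase p53 reporter; series mostly up to about 83 µM; nearly all actives have a fitted effect of over 30% in size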)
Summary of the method: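 p53RE-bla cells, seeded at 4,000 per well and rested 5 h at 37 C/5% CO2, received compounds in DMSO for 16 h at 37 C. CellTiter-Glo was then added, and luminescence was read after 30 min at room temperature to gauge cytotoxicity.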

[4] = qHTS assay for small molecules that induce genotoxicity in human embryonic kidney cells expressing luciferase-tagged ATAD5 - cell viability (AID 651634; calls by dose curve; further: nearly all actives have a fitted effect of over 25% in size)
Summary of the method: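 Cytotoxicity counterscreen in HEK293T cells bearing an ATAD5-luciferase reporter: live-cell protease activity measured by CellTiter-Fluor fluorescence after 15.5 hr compound exposure.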

[5] = qHTS assay for small molecule disruptors of the mitochondrial membrane potential - cell viability (AID 720634; calls by dose curve; further: nearly all actives have a fitted effect of over 20% in size; further: potency means the concentration at half of the fitted maximal effect)
Summary of the method: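 After overnight attachment at 37 C, HepG2 cells received compound or DMSO vehicle for 1 hr. Viability is then taken from ATP-driven luminescence following a 30 min room-temperature CellTiter-Glo step.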

[6] = qHTS assay to test for compound auto fluorescence at 590 nm (red) in HepG2 cells (AID 720674)
Summary of the method: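 Intrinsic compound fluorescence in the red window (Ex/Em 540/590 nm) is measured in attached HepG2 cells exposed for 1 hr, DMSO vehicle as baseline, benchmarked to Rose Bengal sodium.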

[7] = qHTS assay to test for compound auto fluorescence at 535 nm (green) in HepG2 cells (AID 720675)
[8] = qHTS assay to test for compound auto fluorescence at 460 nm (blue) in HEK293 cells (AID 720678)
Summary of the method: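 Measured: blue fluorescence (Ex 405/Em 460 nm) of compound-treated HEK293 cells, incubated overnight at 37C with 5% CO2 and scaled to triamterene equivalents.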

[9] = qHTS assay to test for compound auto fluorescence at 590 nm (red) in HEK293 cells (AID 720679)
Summary of the method: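 Using HEK293 cells at 2,000 per well, the screen added 23 nL of each compound after cell attachment and incubated overnight (37C, 5% CO2). The plate reader then captured red-label fluorescence, Ex/Em 540/590nm.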

[10] = qHTS assay for small molecule disruptors of the mitochondrial membrane potential (AID 720635); further: potency means the concentration at half of the fitted maximal effect
Summary of the method: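 HepG2 cells (2,000/well) attached overnight at 37C, then took compound for 1 hr at 37C, 5% CO2. Mito-MPS dye was added for 30 min; fluorescence was read at 490/535 nm (monomers) and 540/590 nm (aggregates).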

Measured: Potency

CCCCN(CC)C(=O)SCCC
inactive: [1] | [2] | [3] | [4] | [5] | [6] | [7] | [8] | [9]

ClCCBr
inactive: [1] | [2] | [3] | [4] | [5] | [10] | [6] | [7] | [8] | [9]

c1ccc(-c2ccccc2)cc1
inactive: [1] | [2] | [3] | [4] | [5] | [10] | [6] | [7] | [8]

CCCC1COC(Cn2cncn2)(c2ccc(Cl)cc2Cl)O1 (stereo not drawn)
inactive: [1] | [2] | [3] | [4] | [5] | [6] | [7] | [8] | [9]

CCOC(=O)c1ccccc1C(=O)OCC
inactive: [1] | [2] | [3] | [4] | [5] | [6] | [7] | [8] | [9]

CCCCCOC(=O)c1ccccc1C(=O)OCCCCC
inactive: [1] | [2] | [3] | [4] | [5] | [6] | [7] | [8] | [9]

O=NN1CCCCCCC1
inactive: [1] | [2] | [3] | [4] | [5] | [6] | [7] | [8] | [9]

O=C(NC(=O)c1c(F)cccc1F)Nc1cc(Cl)c(OC(F)(F)C(F)C(F)(F)F)cc1Cl (stereo not drawn)
active: [5] 6.68 µM and 7.7 µM
inactive: [1] | [2] | [3] | [4] | [6] | [7] | [8] | [9]

Nc1ccc(Oc2ccc(N)cc2)cc1
inactive: [1] | [2] | [3] | [4] | [5] | [10] | [6] | [7] | [8] | [9]

ClCc1cccnc1
inactive: [1] | [2] | [3] | [4] | [5] | [10] | [6] | [7] | [8]

CCN(CC)CCO
inactive: [1] | [2] | [3] | [4] | [5] | [10] | [6] | [7] | [8] | [9]

CN=C=S
inactive: [1] | [2] | [3] | [4] | [5] | [10] | [6] | [7] | [8]

NCCc1ccc(O)cc1
inactive: [1] | [2] | [3] | [4] | [5] | [10] | [6] | [7] | [8] | [9]

c1cc2c3c(cccc3c1)CC2
inactive: [1] | [2] | [3] | [4] | [5] | [10] | [6] | [7] | [8]

CCCCCCCCCl
inactive: [1] | [2] | [3] | [4] | [5] | [10] | [6] | [7] | [8] | [9]

O=c1[nH]c(=O)[nH]c(=O)[nH]1
inactive: [1] | [2] | [3] | [4] | [5] | [10] | [6] | [7] | [8] | [9]

Cc1cc(-c2cc(C)c(N)c(C)c2)cc(C)c1N
inactive: [1] | [2] | [3] | [4] | [5] | [6] | [7] | [8] | [9]

CCN(CC)c1ccccc1
inactive: [1] | [2] | [3] | [4] | [5] | [6] | [7] | [8] | [9]

Nc1ccccc1C(=O)O
inactive: [1] | [2] | [3] | [4] | [5] | [10] | [6] | [7] | [8] | [9]

CCOP(OCC)OCC
inactive: [1] | [2] | [3] | [4] | [5] | [10] | [6] | [7] | [8]

O=[N+]([O-])c1ccc(Oc2ccc(Cl)cc2Cl)cc1
active: [10] 54.8 µM and 30.6 µM
inactive: [1] | [2] | [3] | [4] | [5] | [6] | [7] | [8]

Clc1ccc(Cl)cc1
inactive: [1] | [2] | [3] | [4] | [5] | [10] | [6] | [7] | [8] | [9]

CCCCOC(=O)c1ccccc1C(=O)OCCCC
inactive: [1] | [2] | [3] | [4] | [5] | [10] | [6] | [7] | [8]

CC(C)(Cl)Cl
inactive: [1] | [2] | [3] | [4] | [5] | [6] | [7] | [8]

COC(=O)c1ccccc1C(=O)OC
inactive: [1] | [2] | [3] | [4] | [5] | [10] | [6] | [7] | [8]

COC(=O)NC(=S)Nc1ccccc1NC(=S)NC(=O)OC
inactive: [1] | [2] | [3] | [4] | [5] | [6] | [7] | [8] | [9]

CN(C)CCO
inactive: [1] | [2] | [3] | [4] | [5] | [10] | [6] | [7] | [8] | [9]

CCC12COCN1COC2
inactive: [1] | [2] | [3] | [4] | [5] | [6] | [7] | [8] | [9]

Cc1cc(Cl)ccc1O
active: [10] 42 µM and 54.5 µM
inactive: [1] | [2] | [3] | [4] | [5] | [6] | [7] | [8] | [9]

O=[N+]([O-])c1ccccc1
inactive: [1] | [2] | [3] | [4] | [5] | [6] | [7] | [8] | [9]

O=NN1CCCC1
inactive: [1] | [2] | [3] | [4] | [5] | [6] | [7] | [8]

CC1OC(C)OC(C)O1 (stereo not drawn)
inactive: [1] | [2] | [3] | [4] | [5] | [10] | [6] | [7] | [8]

CC(Br)C(=O)O (stereo not drawn)
inactive: [1] | [2] | [3] | [4] | [5] | [6] | [7] | [8] | [9]

c1ccc(OP(Oc2ccccc2)Oc2ccccc2)cc1
inactive: [1] | [2] | [3] | [4] | [5] | [6] | [7] | [8] | [9]

C=CCO
inactive: [1] | [2] | [3] | [4] | [5] | [6] | [7] | [8] | [9]

CCC[CH2][Sn]([Cl])([Cl])[Cl]
inactive: [1] | [2] | [3] | [4] | [5] | [10] | [6] | [7] | [8] | [9]

Cc1cccc([N+](=O)[O-])c1
inactive: [2] | [3] | [4] | [5] | [10] | [6] | [7] | [8] | [9]

CC(C)(C)OOC(=O)c1ccccc1
inactive: [2] | [3] | [4] | [5] | [10] | [6] | [7] | [8] | [9]

CCC[N+](=O)[O-]
inactive: [2] | [3] | [4] | [5] | [10] | [6] | [7] | [8]

CC(C)(C)OOC(C)(C)C
inactive: [2] | [3] | [4] | [5] | [10] | [6] | [7] | [8]

CN(N=O)c1ccccc1
inactive: [2] | [3] | [4] | [5] | [10] | [6] | [7] | [8]

CNC(=O)Oc1ccccc1OC(C)C
inactive: [2] | [3] | [4] | [5] | [6] | [7] | [8]

CCCCCCCCCCCC#N
inactive: [2] | [3] | [4] | [5] | [10] | [6] | [7] | [8]

O=c1[nH]c2ccccc2c(=O)o1
inactive: [2] | [3] | [4] | [5] | [10] | [6] | [7] | [8]

CC(C#N)CCC#N (stereo not drawn)
inactive: [1] | [2] | [3] | [4] | [6] | [7] | [8]

C=CC(N)=O
inactive: [1] | [3] | [5] | [10] | [6] | [7] | [8] | [9]

CC(Oc1ccc(Cl)cc1Cl)C(=O)O (stereo not drawn)
inactive: [1] | [2] | [3] | [4] | [6] | [7] | [8]

CCc1cccc(C)c1N(C(=O)CCl)C(C)COC (stereo not drawn)
inactive: [1] | [2] | [3] | [4] | [5] | [6] | [7] | [8] | [9]

COC(=O)NS(=O)(=O)c1ccc(N)cc1
inactive: [2] | [3] | [4] | [5] | [10] | [6] | [7] | [8]

CCOP(=S)(OCC)Oc1cnc2ccccc2n1
inactive: [1] | [2] | [3] | [4] | [6] | [7] | [8]

OC(O)C(Cl)(Cl)Cl
inactive: [2] | [3] | [4] | [5] | [10] | [6] | [7] | [8] | [9]

— PubChem BioAssay (Tox21)
